Screening data: PubChem, National Center for Advancing Translational Sciences (NCATS)
Vaccinia Venus: qHTS for Stage-Specific Inhibitors of Vaccinia Orthopoxvirus: Venus Reporter Primary qHTS; Vaccinia virus Venus reporter expression, fluorescence; Potency, µM (highest dose often 36.5 µM), without a hit: at the highest dose activity change, negative = inhibition, most hits filed as inhibitors; 330,000 tested, 0.46% active; AID 720580, 2013; calls by dose curve; tested in A549 cells; note: potency is the fitted concentration of half-maximal effect; nearly all actives have a fitted effect of over 30% in size
HCV inhibitor: qHTS Assay for Inhibitors of Hepatitis C Virus (HCV); AID 651820, 2012; 340,000 tested, 3.4% active; Huh7.5.1 HCVcc-Cre infection, luciferase reporter, 44 h; Potency, µM (doses to about 41.8 µM), for the others: at the top dose activity change, negative = inhibition, most hits filed as inhibitors; active = well fitted inhibition curve with a large enough effect; inconclusive = small, poorly fitted or top-dose-only effect, or another doubt; inactive = no such curve, though single readings can be large or run the other way; note: potency is the fitted concentration of half-maximal effect
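HCVcc-Cre virus at an moi near 0.5 was added right after compound to cells cultured 4 h from seeding (1,000 cells/well). Luciferase activity was determined 44 h later, 15 min after substrate addition at RT.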
HCMV antiviral: qHTS Assay for inhibitors of the human cytomegalovirus (HCMV); HFF cells, HCMV-luciferase reporter, 72 h; active compounds read low; activity change, negative = inhibition, % at 57.5 µM; 410,000 tested, 4.5% active; AID 1259415, 2018; in the data active = activity change below about -60%; inconclusive = no clear call, values can overlap the other calls; inactive = above about -39%
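Human foreskin fibroblasts infected with luciferase-reporter HCMV at MOI 1 PFU/cell, compounds at two doses. Luciferase measured 72 h post infection; normalized to buffer-only basal and Salinomycin (10uM) controls.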
LASV entry inh: qHTS for Inhibitors of binding or entry into cells for Lassa Virus | 300,000 tested, 1.2% active | Potency, µM (highest dose often 37.9 µM), without a hit: at the top dose activity change, negative = inhibition, most hits filed as inhibitors | Lassa virus pseudotype entry inhibition, cell reporter; calls by dose curve; tested in HEK293 cells; note: potency is the fitted concentration of half-maximal effect; nearly all actives have a fitted effect of over 50% in size
MARV entry inh: qHTS for inhibitors of binding or entry into cells for Marburg Virus; Potency, µM (highest dose often 37.8 µM), for the others: at the top dose activity change, negative = inhibition, actives largely listed as inhibitors; Marburg virus pseudotyped entry inhibition, cell reporter; 300,000 tested, 1.8% active; calls by dose curve; tested in HEK293 cells; note: potency is the fitted concentration of half-maximal effect
VACV mCherry inh: qHTS for Stage-Specific Inhibitors of Vaccinia Orthopoxvirus: mCherry Reporter Primary qHTS. Vaccinia virus mCherry reporter infection, fluorescence. AID 720579, 2013. 310,000 tested, 0.63% active. Potency, µM (series often up to 36.5 µM), inactives show top-dose activity change, negative = inhibition, usual class: inhibitors; calls by dose curve; tested in A549 cells; note: potency is the fitted concentration of half-maximal effect; nearly all actives have a fitted effect of over 35% in size
* hit, by the source's call; i = inactive; ? = inconclusive; / = no result given; [ ] = remark or other dose. Hits are enriched below; roughly 7.8% of the tested compounds scored in any of these assays. % is set by controls: 0 for no effect and ±100 for the full control effect.

SMILES	Vaccinia Venus	HCV inhibitor	HCMV antiviral	LASV entry inh	MARV entry inh	VACV mCherry inh
CC1Cc2nc(SCC(=O)NCc3ccccc3)n(Cc3ccccc3)c(=O)c2S1 (stereo not drawn)	-4%	?	17	/	/	-23%
O=C(CCN1C(=O)/C(=C/c2ccc(F)cc2)SC1=S)N[C@@H](CO)Cc1ccccc1	/	?	-64*	/	/	/
O=C(Nc1ccccc1F)Nc1ccccc1F	/	-7%	-25	/	/	/
CC1CCC(Nc2nc3c(-c4ccc(Cl)cc4)nnn3c3ccccc23)CC1 (stereo not drawn)	7%	/	28	?	0%[46.1 µM]	6%
O=C1NC(Cc2ccc(O)cc2)c2nc3ccc(Cl)cc3c(=O)n2-c2cc3ccccc3cc21 (stereo not drawn)	?	/	-106*	/	/	-31%
CCN(C(=O)c1cc2c(s1)-c1ccccc1OC2)c1cc(OC)ccc1OC	-4%	13µM*	5	/	/	-12%
CCC(C)n1c(=N)c(C(=O)NCc2ccco2)cc2c(=O)n3cc(C)ccc3nc21 (stereo not drawn)	-15%	/	-26	?	1%[46.1 µM]	-9%
Fc1ccc(NC(=S)NCc2ccccc2Cl)cc1	-19%	-14%	-70*	-3%	38%	i
O=C(Nc1ccncc1)c1ccc(Cl)c(S(=O)(=O)N2CCc3ccccc32)c1	-25%	10µM*	-69*	7.9µM*	?	-19%
COc1ccccc1CCNC(=O)c1ccc(OC)c(OC2CCN(C(C)C)CC2)c1	-13%	-2%	-62*	17%	29%	-19%
COc1ccc(O[C@H]2C=C[C@@H](c3ccccc3)O[C@H]2COC(=O)CCC(C)=NOC[C@@H](O)COCc2ccco2)cc1	/	/	/	0%[14.3 µM]	10%[14.2 µM]	/
O=[N+]([O-])c1ccc2c(c1)-c1ccccc1C2O (stereo not drawn)	-13%	/	-27	/	/	-13%
CCCCc1c(C)nc2c(-c3ccc(Cl)cc3)c(C)[nH]n2c1=O	?	/	-7	-10%[46.1 µM]	9%[46.1 µM]	11µM*
CCCCOc1ccc(C(=O)Nc2ccc3c(c2)N(C(C)=O)CCC3)cc1	-15%	/	?	6%[46.1 µM]	/	i
Cc1ccc(-c2csc(N3CCN(CCCn4c(-c5ccncc5)nc5ccccc54)CC3)n2)cc1	?	?	?	/	/	10µM*
O=C(COC(=O)c1ccc(O)cc1O)Nc1ccc2ccccc2c1	/	?	10	/	/	/
O=C(Nc1ccc(F)c(Cl)c1)c1cc(S(=O)(=O)N2CCCc3ccccc32)ccc1F	-3%[7.34 µM]	/	-32	19%[46.1 µM]	/	-4%[7.34 µM]
Cc1ccc2nc(NC(=S)NC(=O)c3cccs3)sc2c1	-12%	-3%	15	?	26%	-6%
CCN(c1ccccc1)S(=O)(=O)c1ccc(C(=O)Nc2nnc(C3CC3)o2)cc1	-28%	?	-69*	?	?	-28%
Cc1ccc(C#C[C@@H]2C=C[C@H](Oc3ccc4c(c3)OCO4)[C@@H](CO)O2)c(C)c1	/	/	/	/	11%[14.2 µM]	/
CN(c1ccc(OCC(=O)Nc2ccc(S(N)(=O)=O)cc2)cc1)S(=O)(=O)c1ccc(F)cc1	-29%	?	?	3%	?	-11%
O=c1oc2ccccc2cc1-c1csc(Cc2nc(-c3ccc(Cl)cc3)cs2)n1	-9%	?	-96*	?	?	-16%
Cc1oc2cc(O)cc(C)c2c(=O)c1-c1cnn(-c2ccccc2)c1	?	8.9µM*	?	?	?	-4%
COc1ccc(C=C2C(=O)NC(=S)NC2=O)cc1	-6%	26%	?	16%	21%	-1%
CSc1nnc(NC(=O)c2nc(S(=O)(=O)Cc3cccc(C)c3)ncc2Cl)s1	2%	13µM*	-103*	?	?	-7%
SMILES	Vaccinia Venus	HCV inhibitor	HCMV antiviral	LASV entry inh	MARV entry inh	VACV mCherry inh
CCCCCCCCCCOC(=O)Cn1c(COc2ccccc2C)[n+](C)c2ccccc21	28µM*	?	/	8.9µM*	25µM*	?
O=[N+]([O-])c1nccn1CC(O)CCN1CCOCC1 (stereo not drawn)	/	/	59	/	/	/
COc1ccccc1C(NC(=O)C1CCCCC1)c1c(O)ccc2ccccc12 (stereo not drawn)	-4%	3%	-102*	5%	?	i
c1ccc2c(c1)[nH]c1c(N3CCN(C4CCCCC4)CC3)ncnc12	-26%	-9%	-2	9%	?	-20%
CC(C)COc1ccc(C(=O)Nc2sc3c(c2C(=O)O)CC(C)(C)OC3)cc1	-22%	10µM*	?	?	1.3µM*	?
CNc1c(Br)cc(C(O)C2=CCc3ccccc32)cc1Br (stereo not drawn)	-16%	/	/	/	/	-22%
COc1ccccc1C1CN(CCNC(=O)c2cscn2)Cc2ccccc2O1 (stereo not drawn)	-5%	/	/	/	/	-11%
Cc1sc2nc3c4ccccc4c(NCc4ccco4)nn3c(=O)c2c1C	?	-6%	195	?	12%	/
C[C@H](O)C#Cc1ccc2c(c1)O[C@@H](CN(C)Cc1ccc(-c3ccccc3)cc1)[C@H](C)CN([C@@H](C)CO)S2(=O)=O	?	/	-82*	/	/	-23%
CCOc1cccc(C2C=C(c3ccc4c(c3)OCO4)NC(c3ccc(F)cc3)N2)c1O (stereo not drawn)	-8%	/	/	/	/	14%
COc1ccc(C2C(C(N)=O)=C(C)Nc3nc(SCc4ccccc4Cl)nn32)cc1OC (stereo not drawn)	-10%	/	7	-1%[46.1 µM]	-8%[46.1 µM]	-10%
COc1ccc(NS(=O)(=O)c2cccc(C(=O)NNC(=O)c3ccccc3O)c2)cc1	-10%	?	-94*	?	-22%[46.1 µM]	?
COc1ccc(CNC(=O)C(C)Sc2nc(-c3ccccc3)cc(C(F)(F)F)n2)cc1 (stereo not drawn)	-9%	/	?	-12%[46.1 µM]	7%[46.1 µM]	0%
CCOc1ccc(Cn2nnc3c(=O)[nH]c(C4CCN(C(=O)c5ccccc5)CC4)nc32)cc1	-7%	/	0	-11%[46.1 µM]	10%[46.1 µM]	12%
Cc1ccc(Cl)cc1NC(=O)Nc1cccs1	-14%	1%	?	-3%	10µM*	?
COc1ccc2c(c1)OC[C@H]1[C@H]2N2C(=O)c3ccc(F)cc3NC(=O)[C@@]2(C)[C@H]1c1ccccc1	?	?	119	/	/	18µM*
CCc1ccc(NC(=O)Cn2c(=O)n(CCCCC(=O)NCc3ccc4c(c3)OCO4)c(=O)c3ccccc32)cc1	-14%	/	-39	-4%[46.1 µM]	5%[46.1 µM]	-20%
Cn1c(=O)c2c(ncn2Cc2cccc(Cl)c2)n(C)c1=O	-16%	11µM*	-75*	-8%	?	-13%
CC(C)N(Cc1nc(-c2ccccc2)no1)C(=O)c1ccc(Cl)cc1	-13%	?	-89*	/	/	i
Cc1cc(-c2ccnc(-n3ncc(C(=O)N(C)CC(O)c4ccccc4)c3C)n2)c(C)s1 (stereo not drawn)	5%	/	/	/	/	-10%
CC1(C)CC(=O)C2=C(C1)N=C1c3ccccc3C(=O)C1C2c1ccc(Cl)cc1 (stereo not drawn)	?	13µM*	-71*	?	?	?
